Experimental data published in PubChem BioAssay (Tox21).
Values joined by “and” are separate entries in the source; they are usually repeats but may differ in a detail not shown here. Equal entries are not always repeated. Records with an inconclusive call do not appear. Entries that show only a call come without a potency. More than one record can exist for a structure, and the calls need not agree. Active and inactive are the calls of the source. Unless noted, calls follow the shape of the dose curve; as a rule, active = well fitted curve in the direction sought with a large enough effect in the repeat runs; inconclusive = weak or mixed curves; inactive = no such curve, though single readings can be large; an effect the other way counts as inactive or inconclusive.

How the values were obtained:
[1] = qHTS assay to identify small molecule antagonists of the glucocorticoid receptor (GR) signaling pathway - cell viability counter screen (AID 720693); also: nearly all actives have a fitted effect of over 55% in size; also: potency is read from the fitted curve at half-maximal effect
[2] = qHTS assay for identifying genotoxic compounds that show differential cytotoxicity against isogenic chicken DT40 cell lines with known DNA damage response pathways - wild type cell line (AID 743012); also: nearly all actives have a fitted effect of over 60% in size; also: potency is read from the fitted curve at half-maximal effect
Outline: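 Using parental DT40 (300 cells/well), compounds delivered in DMSO incubate 40 h at 37 C/5% CO2. CellTiter-Glo reagent then stands 30 min at room temperature, and luminescence gives cell viability.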

[3] = qHTS assay for identifying genotoxic compounds that show differential cytotoxicity against isogenic chicken DT40 cell lines with known DNA damage response pathways - Rev3 mutant cell line (AID 743014); also: nearly all actives have a fitted effect of over 55% in size; also: potency is read from the fitted curve at half-maximal effect
[4] = qHTS assay for identifying genotoxic compounds that show differential cytotoxicity against isogenic chicken DT40 cell lines with known DNA damage response pathways - Rad54/Ku70 mutant cell line (AID 743015); also: nearly all actives have a fitted effect of over 60% in size; also: potency is read from the fitted curve at half-maximal effect
[5] = qHTS assay to identify small molecule antagonists of the androgen receptor (AR) signaling pathway - cell viability counter screen (AID 743033; also: nearly all actives have a fitted effect of over 45% in size)
[6] = qHTS assay to identify small molecule antagonists of the androgen receptor (AR) signaling pathway using the MDA cell line - cell viability counter screen (AID 743041; also: nearly all actives have a fitted effect of over 45% in size; also: potency is read from the fitted curve at half-maximal effect)
Outline: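 R1881-driven MDA-kb2 AR-luc cells, 3,000/well, were dosed with library compounds for 16 h; cell health came from CellTiter-Fluor fluorescence in the reporter wells.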

[7] = biological target: Androgen receptor (Homo sapiens) (UniProt P10275); experiment: qHTS assay to identify small molecule antagonists of the androgen receptor (AR) signaling pathway (AID 743035; active = well fitted inhibition curve with a large enough effect in the signal ratio in the repeat runs, not every such curve was filed as active; the % refers to the signal ratio; also: potency is read from the fitted curve at half-maximal effect)
Outline: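 Using qHTS, AR-UAS-bla GripTite HEK293 cells received compound, then R1881, and were cultured 16 h at 37C/5% CO2 before a 2 h room-temperature LiveBLAzer B/G FRET substrate step and fluorescence measurement.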

[8] = biological target: Androgen receptor (Homo sapiens) (UniProt P10275); experiment: qHTS assay to identify small molecule agonists of the androgen receptor (AR) signaling pathway (AID 743036; active = well fitted activation curve with a large enough effect in the signal ratio in the repeat runs, with a control signal flat, not every such curve was filed as active; the % refers to the signal ratio)
Outline: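 Agonist activity was scored by beta-lactamase reporter fluorescence in stably transfected HEK293 cells exposed to compounds for 16 h at 37C and 5% CO2. Substrate loading took 2 h at room temperature.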

[9] = biological target: Androgen receptor (Homo sapiens) (UniProt P10275); experiment: qHTS assay to identify small molecule agonists of the androgen receptor (AR) signaling pathway using the MDA cell line (AID 743040; also: nearly all actives have a fitted effect of over 20% in size)
Outline: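 After a 5 h incubation at 37C and 0% CO2, MDA-kb2 reporter cells were dosed with compounds in DMSO and kept 16 h under the same conditions. Luciferase activity was then read as luminescence with ONE-Glo.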

[10] = biological target: Androgen receptor (Homo sapiens) (UniProt P10275); experiment: qHTS assay to identify small molecule antagonists of the androgen receptor (AR) signaling pathway using the MDA cell line (AID 743042; also: nearly all actives have a fitted effect of over 55% in size; also: potency is read from the fitted curve at half-maximal effect)
Outline: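 Antagonist mode: compounds plus R1881 agonist added to MDA-kb2 AR-luc cells, incubated 16 h at 37C. Luciferase reporter luminescence quantified, with multiplexed CellTiter-Fluor readout for cell viability.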

Sequence of Androgen receptor (Homo sapiens) (P10275 whole entry, looked up): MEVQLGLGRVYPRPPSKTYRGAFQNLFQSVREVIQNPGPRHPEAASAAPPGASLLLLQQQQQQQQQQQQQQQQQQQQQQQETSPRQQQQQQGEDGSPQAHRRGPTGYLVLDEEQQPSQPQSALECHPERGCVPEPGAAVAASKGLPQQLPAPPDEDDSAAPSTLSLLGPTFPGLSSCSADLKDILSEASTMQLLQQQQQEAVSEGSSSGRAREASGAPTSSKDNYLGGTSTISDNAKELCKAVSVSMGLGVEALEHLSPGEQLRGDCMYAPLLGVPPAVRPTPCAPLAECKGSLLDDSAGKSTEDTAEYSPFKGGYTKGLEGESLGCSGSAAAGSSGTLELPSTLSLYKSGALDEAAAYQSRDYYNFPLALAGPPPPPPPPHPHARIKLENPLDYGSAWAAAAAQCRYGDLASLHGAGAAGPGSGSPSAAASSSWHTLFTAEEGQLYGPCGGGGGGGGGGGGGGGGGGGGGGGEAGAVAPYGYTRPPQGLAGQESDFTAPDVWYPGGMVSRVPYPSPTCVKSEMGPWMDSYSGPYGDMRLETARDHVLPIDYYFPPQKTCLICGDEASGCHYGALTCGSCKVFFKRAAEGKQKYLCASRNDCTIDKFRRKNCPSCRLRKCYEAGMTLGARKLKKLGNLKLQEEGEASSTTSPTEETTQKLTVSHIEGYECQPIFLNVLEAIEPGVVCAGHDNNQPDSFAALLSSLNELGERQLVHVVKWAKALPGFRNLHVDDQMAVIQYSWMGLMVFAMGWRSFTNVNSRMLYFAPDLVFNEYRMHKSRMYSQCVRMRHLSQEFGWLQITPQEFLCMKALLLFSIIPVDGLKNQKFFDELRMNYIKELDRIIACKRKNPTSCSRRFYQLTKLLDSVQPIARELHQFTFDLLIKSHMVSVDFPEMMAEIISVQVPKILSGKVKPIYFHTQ

SMILES	Potency [1]	Potency [2]	Potency [3]	Potency [4]	Potency [5]	Potency [6]	Potency [7]	Potency [8]	Potency [9]	Potency [10]
O=C(CCN1CCC(c2ccccc2)C1)c1ccc2c(c1)OCCO2 (configuration not stated)	inactive	2.66 µM (active)	4.73 µM (active)	4.22 µM (active)	inactive	29.8 µM (active)	–	–	–	–
O=C(O)C[C@H](O)C[C@H](O)/C=C/c1c(C2CC2)nc2ccccc2c1-c1ccc(F)cc1	inactive	0.531 µM (active)	0.0944 µM (active)	1.68 µM (active)	–	inactive	1.69 µM (active)	inactive	inactive	inactive
COc1cc2c(cc1OC)[C@@H](Cc1cc(OC)c(OC)c(OC)c1)[N+](C)(CCCOC(=O)CC/C=C/CCC(=O)OCCC[N+]1(C)CCc3cc(OC)c(OC)cc3[C@H]1Cc1cc(OC)c(OC)c(OC)c1)CC2 (some centres not stated)	inactive	inactive	inactive	inactive	inactive	inactive	–	–	–	–
COc1ccc([C@@H]2CC(=O)c3c(O)cc(O[C@@H]4O[C@H](CO[C@@H]5O[C@@H](C)[C@H](O)[C@@H](O)[C@H]5O)[C@@H](O)[C@H](O)[C@H]4O)cc3O2)cc1O	inactive	inactive	inactive	inactive	–	inactive	–	inactive	inactive	inactive
CCOC(=O)[C@H](CCc1ccccc1)N[C@@H](C)C(=O)N1[C@H](C(=O)O)C[C@H]2CCCC[C@@H]21	inactive	inactive	inactive	inactive	–	inactive	inactive	inactive	inactive	inactive
COc1cccc2c1[C@@H]1CN(CCCCn3c(=O)[nH]c4c(sc5ncc(-c6ccccc6)nc54)c3=O)C[C@@H]1CO2	inactive	13.3 µM (active)	18.8 µM (active)	11.9 µM (active)	–	–	–	–	inactive	29.8 µM (active)
O=C(O)COc1ccccc1/C=N/NC(=O)c1ccncc1	inactive	inactive	inactive	inactive	–	inactive	inactive	inactive	inactive	inactive
CCCCCCOC(=O)c1cccnc1	inactive	inactive	inactive	inactive	inactive	inactive	–	–	–	–
c1ccc2cc3c4ccccc4c4ccccc4c3cc2c1	inactive	inactive	inactive	inactive	–	inactive	–	–	–	–
NCC1CCC(C(=O)O)CC1 (configuration not stated)	inactive	inactive	inactive	inactive	–	inactive	–	–	–	–
C=N[C@@H](C(=O)N[C@@H]1C(=O)N2[C@@H]1SC(C)(C)[C@@H]2C(=O)O)c1ccccc1	inactive	inactive	inactive	inactive	inactive	inactive	–	–	–	–
CC[C@H](C)C(=O)O[C@H]1CCC=C2C=C[C@H](C)[C@H](CC[C@@H]3C[C@@H](O)CC(=O)O3)[C@H]21	inactive	2.98 µM (active)	2.37 µM (active)	11.9 µM (active)	–	inactive	15.1 µM (active)	inactive	inactive	inactive
COc1cc2c(cc1O)CCN[C@]21CS[C@@H]2c3c(OC(C)=O)c(C)c4c(c3[C@H](COC1=O)N1[C@@H]2[C@H]2c3c(cc(C)c(OC)c3O)C[C@@H]([C@@H]1O)N2C)OCO4	60.1 nM (active) and 17.4 nM (active)	0.9 nM (active) and 2.4 nM (active)	0.0486 µM (active)	0.0001 µM (active)	–	inactive	–	–	–	–
CCCC(CCC)C(=O)OC1C[C@H]2CC[C@@H](C1)[N+]2(C)C (some centres not stated)	inactive	inactive	inactive and 13.3 µM (active)	inactive	inactive	inactive	–	–	–	–
COc1ccc(/C=C/C(=O)O)cc1	inactive	inactive	inactive	inactive	–	inactive	inactive	inactive	inactive	inactive
FC(F)(F)C(F)(F)C(F)(F)C(F)(F)C(F)(F)F	inactive	inactive	inactive	inactive	–	inactive	–	–	–	–
CCCCCCCCCCCCCCCCCCNC(=O)OC1CCN(C(=O)OC[C@H](COC(=O)N(Cc2cccc[n+]2CC)C(=O)c2ccccc2OC)OC)CC1	16.9 µM (active)	5.31 µM (active)	6.68 µM (active)	5.96 µM (active)	–	23.7 µM (active)	10.7 µM (active)	–	inactive	13.3 µM (active)
O=C1CCC(c2ccc(-n3ccnc3)cc2)=NN1	inactive	inactive	inactive	inactive	–	inactive	–	–	–	–
CCc1cn([C@H]2C[C@H](O)[C@@H](CO)O2)c(=O)[nH]c1=O	inactive	inactive	inactive	inactive	–	inactive	–	–	–	–
COC(=O)C[C@](O)(CCCC(C)(C)O)C(=O)O[C@@H]1C(OC)=CC23CCCN2CCc2cc4c(cc2[C@H]13)OCO4 (some centres not stated)	1.2 µM (active) and 1.07 µM (active)	29.8 nM (active) and 23.7 nM (active)	21.1 nM (active) and 26.6 nM (active)	0.0237 µM (active)	–	0.0531 µM (active)	75.6 nM (active) and 67.4 nM (active)	–	inactive	0.0211 µM (active)
C[C@]12O[C@H](C[C@]1(O)CO)n1c3ccccc3c3c4c(c5c6ccccc6n2c5c31)CNC4=O	3.01 µM (active)	0.237 µM (active)	0.376 µM (active)	0.376 µM (active)	–	11.9 µM (active)	–	–	inactive	2.98 µM (active)

SMILES	Potency [1]	Potency [2]	Potency [3]	Potency [4]	Potency [5]	Potency [6]	Potency [7]	Potency [8]	Potency [9]	Potency [10]
NC(=O)CC[C@@H]1NC(=O)[C@H](Cc2ccccc2)NC(=O)[C@H](Cc2ccc(O)cc2)NC(=O)[C@@H](N)CSSC[C@@H](C(=O)N2CCC[C@H]2C(=O)N[C@@H](CCCN=C(N)N)C(=O)NCC(N)=O)NC(=O)[C@H](CC(N)=O)NC1=O	inactive	inactive	inactive	inactive	–	inactive	–	–	–	–
CC(=O)[C@]1(O)Cc2c(O)c3c(c(O)c2[C@@H](O[C@H]2C[C@H](N)[C@H](O)[C@H](C)O2)C1)C(=O)c1ccccc1C3=O	3.01 µM (active)	0.0211 µM (active)	0.0211 µM (active)	0.0033 µM (active)	–	15 µM (active)	3.38 µM (active)	–	inactive	0.422 µM (active)
CCN(CC)CC#CCOC(=O)C(O)(c1ccccc1)C1CCCCC1 (configuration not stated)	inactive	11.9 µM (active)	13.3 µM (active)	26.6 µM (active)	inactive	inactive	–	–	–	–
O=C1c2ccccc2-c2n[nH]c3cccc1c23	inactive	9.44 µM (active)	11.9 µM (active)	9.44 µM (active)	–	–	–	–	inactive	inactive
C[C@@H]1O[C@@H]1P(=O)(O)O	inactive	–	–	inactive	inactive	inactive	inactive	inactive	inactive	inactive
NC(=O)[C@@H]1C[C@]2(NC(=O)NC2=O)c2cc(F)ccc2O1	inactive	–	–	inactive	inactive	inactive	–	–	–	–
N[C@@H](Cc1ccc(O)c(O)c1)C(=O)O	inactive	–	inactive	inactive	inactive	inactive	–	–	–	–
CC(=O)O[C@H]1C[C@@H]2CC[C@@H]3[C@H](CC[C@@]4(C)[C@H]3C[C@H]([N+]3(C)CCCCC3)[C@@H]4OC(C)=O)[C@@]2(C)C[C@@H]1[N+]1(C)CCCCC1	inactive	–	inactive	inactive	inactive	inactive	–	–	–	–
O=C1OC(=O)c2cc(-c3ccc4c(c3)C(=O)OC4=O)ccc21	inactive	–	54.5 µM (active)	54.5 µM (active)	–	inactive	–	–	–	–
Cc1ccc2nc(-c3ccc(N)cc3)sc2c1S(=O)(=O)O	inactive	–	inactive	26.9 µM (active)	inactive	inactive	–	–	–	inactive
Cc1ccc(Cl)c(N)c1Cl	inactive	–	68.6 µM (active)	inactive	inactive	inactive	–	–	–	–
CN(C)CCOc1ccc(/C(=C(/CCCl)c2ccccc2)c2ccccc2)cc1	inactive	–	2.66 µM (active) and 1.44 µM (active)	9.44 µM (active) and 2.03 µM (active)	–	inactive	–	–	–	inactive and 57.2 µM (active)
O=P(O)(O)OP(=O)(O)OP(=O)(O)O	inactive	–	inactive	inactive	–	inactive	inactive	–	inactive	inactive
O=C(O)c1cc(=O)c2c3nc4ccccc4oc-3cc(=O)c2[nH]1	inactive	–	inactive	–	inactive	–	–	–	–	–
NC(N)=NCCCCN=C(N)N	inactive	–	inactive	inactive	inactive	inactive	–	–	–	–
CCOC(=O)Cc1ccc(-c2ccccc2)cc1	inactive	–	inactive	inactive	inactive	inactive	–	–	–	–
NC(=S)NS(=O)(=O)c1ccc(N)cc1	inactive	–	inactive	inactive	inactive	inactive	–	–	–	–
C=CC1=C(C(=O)O)N2C(=O)[C@@H](NC(=O)/C(=N/OCC(=O)O)c3csc(N)n3)[C@H]2SC1 (stereo in doubt)	inactive	–	–	inactive	inactive	inactive	–	–	–	–
CCCCCCCC/C=C\CCCCCCCC(=O)N(CCO)CCO	48.8 µM (active)	–	17.2 µM (active)	13.6 µM (active)	–	43.1 µM (active)	–	–	–	–
C=CC[N+]1([C@H]2C[C@H]3[C@@H]4CC[C@H]5C[C@H](O)[C@@H](N6CCOCC6)C[C@]5(C)[C@H]4CC[C@]3(C)[C@H]2OC(C)=O)CCCC1	inactive	–	inactive	inactive	inactive	inactive	–	–	–	–
CC(C)Cc1ccc([C@H](C)C(=O)O)cc1	inactive	–	inactive	inactive	inactive	inactive	–	–	–	–
